Assay results reported in PubChem BioAssay (NCATS).
A number with no mark means an inactive call. Records with an inconclusive call do not appear. Entries that show only a call come without a potency. Activity calls are given as the source filed them. The call rests on the fitted dose curve; in most records, active means well fitted curve in the direction sought with a large enough effect; inconclusive means small, poorly fitted or top-dose-only effect, or another doubt; inactive means no such curve, though single readings can be large; an effect the other way counts as inactive or inconclusive.

How the values were obtained:
[1] = target: Tyrosine-protein phosphatase non-receptor type substrate 1 (Homo sapiens) + Leukocyte surface antigen CD47 (Homo sapiens) (UniProt P78324+Q08722); assay: CD47-SIRPalpha protein protein interaction - Alpha assay qHTS validation (AID 1347059);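 further: bead proximity luminescence from CD47 binding SIRPalpha after compound preincubation with SIRPalpha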
Tyrosine-protein phosphatase non-receptor type substrate 1 (Homo sapiens) + Leukocyte surface antigen CD47 (Homo sapiens), sequence (P78324 whole entry, looked up, the tested form may be a part): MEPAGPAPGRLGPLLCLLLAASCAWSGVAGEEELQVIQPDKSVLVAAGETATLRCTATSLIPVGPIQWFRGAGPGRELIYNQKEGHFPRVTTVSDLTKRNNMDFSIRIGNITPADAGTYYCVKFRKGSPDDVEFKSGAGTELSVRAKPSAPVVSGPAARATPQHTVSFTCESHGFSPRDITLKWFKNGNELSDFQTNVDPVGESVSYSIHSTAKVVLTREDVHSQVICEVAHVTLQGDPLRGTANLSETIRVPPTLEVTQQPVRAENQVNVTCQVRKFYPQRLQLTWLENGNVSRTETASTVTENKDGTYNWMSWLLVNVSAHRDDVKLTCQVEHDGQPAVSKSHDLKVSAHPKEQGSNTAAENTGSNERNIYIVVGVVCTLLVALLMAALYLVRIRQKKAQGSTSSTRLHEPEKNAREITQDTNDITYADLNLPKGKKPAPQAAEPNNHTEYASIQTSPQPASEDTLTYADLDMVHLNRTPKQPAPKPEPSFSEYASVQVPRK
Tyrosine-protein phosphatase non-receptor type substrate 1 (Homo sapiens) + Leukocyte surface antigen CD47 (Homo sapiens), sequence (Q08722 whole entry, looked up, the tested form may be a part): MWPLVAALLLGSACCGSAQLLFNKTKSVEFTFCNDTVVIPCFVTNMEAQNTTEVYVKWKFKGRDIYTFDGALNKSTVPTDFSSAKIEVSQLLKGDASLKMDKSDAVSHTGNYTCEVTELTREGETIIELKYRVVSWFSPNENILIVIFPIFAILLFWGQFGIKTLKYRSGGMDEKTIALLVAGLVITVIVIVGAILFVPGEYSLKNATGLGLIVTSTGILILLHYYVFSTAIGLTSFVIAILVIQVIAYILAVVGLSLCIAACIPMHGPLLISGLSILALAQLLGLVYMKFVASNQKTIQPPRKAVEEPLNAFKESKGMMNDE
Outline: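 Soluble extracellular domains: Avi-tag biotinylated SIRPalpha (25 nM) preincubated 30 min RT with compound, then 6His-CD47 (12.5 nM) 30 min; Ni-NTA acceptor and streptavidin donor beads (10 ug/mL) 30 min, AlphaScreen read. PBS pH 7.4, 0.05% IGEPAL.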

[2] = target: Parathyroid hormone/parathyroid hormone-related peptide receptor (Homo sapiens) (UniProt Q03431); assay: qHTS for PTHR1 Agonists: Optimization Screen against the NCGC LOPAC library (AID 1347079);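 further: GloSensor cAMP luminescence in HEK-293 GP2 cells expressing human PTHR1 with IBMX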
Parathyroid hormone/parathyroid hormone-related peptide receptor (Homo sapiens), sequence (Q03431 whole entry, looked up): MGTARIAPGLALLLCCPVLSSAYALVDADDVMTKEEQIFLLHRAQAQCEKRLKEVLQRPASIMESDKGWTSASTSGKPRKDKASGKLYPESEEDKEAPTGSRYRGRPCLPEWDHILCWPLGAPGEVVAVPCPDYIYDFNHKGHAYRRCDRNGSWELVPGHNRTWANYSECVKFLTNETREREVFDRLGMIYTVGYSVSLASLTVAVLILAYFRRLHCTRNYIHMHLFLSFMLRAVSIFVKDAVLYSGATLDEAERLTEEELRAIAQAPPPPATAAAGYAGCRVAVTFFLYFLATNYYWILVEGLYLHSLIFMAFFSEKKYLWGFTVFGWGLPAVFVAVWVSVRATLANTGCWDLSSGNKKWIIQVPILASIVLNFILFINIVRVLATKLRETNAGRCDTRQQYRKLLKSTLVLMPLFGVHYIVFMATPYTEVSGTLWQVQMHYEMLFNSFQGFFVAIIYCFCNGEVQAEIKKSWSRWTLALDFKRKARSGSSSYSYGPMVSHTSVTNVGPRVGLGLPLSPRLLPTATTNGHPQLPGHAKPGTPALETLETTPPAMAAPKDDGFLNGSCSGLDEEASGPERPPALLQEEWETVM
Outline: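 Compounds were tested across a qHTS titration. PTHR1-expressing GP2 cells report cAMP rises via GloSensor luminescence after 1 hr compound exposure at 37C with IBMX present.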

[3] = qHTS of pediatric cancer cell lines to identify multiple opportunities for drug repurposing: Primary screen for TC32 cells (AID 1347089); further: nearly all actives have a fitted effect of over 60% in size
Outline: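 Luminescent ATP read-out (CellTiter-Glo) of metabolically active TC32 cells after 48 h exposure. Concentration-response curves came from 11-point (MIPE, 0.78 nM–46 µM) or 8-point (NPC, 0.59 nM–46 µM) primary titrations; follow-up used 11 points.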

[4] = qHTS of pediatric cancer cell lines to identify multiple opportunities for drug repurposing: Primary screen for SJ-GBM2 cells (AID 1347091)
Outline: (§1)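 Eight- or eleven-point concentration series, 48 h treatment at 37 degrees C in growth media; readout CellTiter-Glo luminescence. Potency and efficacy were taken from the concentration-response curves.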

[5] = qHTS of pediatric cancer cell lines to identify multiple opportunities for drug repurposing: Primary screen for A673 cells (AID 1347092); further: nearly all actives have a fitted effect of over 45% in size
Outline: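 Cell viability of A673 measured by CellTiter-Glo ATP luminescence after 48 hours compound exposure. Dilution series spanned 0.78 nM to 46 µM (MIPE, 11-point) or 0.59 nM to 46 µM (NPC, 8-point); bortezomib 2.3 uM positive control.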

[6] = qHTS of pediatric cancer cell lines to identify multiple opportunities for drug repurposing: Primary screen for SK-N-MC cells (AID 1347093); further: potency means the concentration at half of the fitted maximal effect; on activity change, negative = cytotoxic: series mostly up to about 46 µM
Outline: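 Metabolically active cells were quantified by ATP-dependent luminescence (CellTiter-Glo, 15 min at room temperature) following 48 h treatment. Cells had been plated at 500-1,000 per well and settled for 5 h beforehand.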

[7] = qHTS of pediatric cancer cell lines to identify multiple opportunities for drug repurposing: Primary screen for BT-37 cells (AID 1347094); further: series mostly up to about 57 µM
Outline: (§2)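 Viability was measured as metabolically active cells after 48 hours of treatment, read by CellTiter-Glo luminescence. Compounds were tested at multiple final concentrations, giving concentration-response curves.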

[8] = qHTS of pediatric cancer cell lines to identify multiple opportunities for drug repurposing: Primary screen for NB-EBc1 cells (AID 1347095)
Outline: as §2

[9] = qHTS of pediatric cancer cell lines to identify multiple opportunities for drug repurposing: Primary screen for U-2 OS cells (AID 1347096); further: nearly all actives have a fitted effect of over 50% in size
Outline: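 Cells (500-1,000/well) in growth media were settled 5 h at 37 degrees C, then given compounds for 48 h. Viability was read as CellTiter-Glo luminescence. Primary runs used MIPE at 11 points (0.78 nM-46 µM) and NPC at 8 points (0.59 nM-46 µM); follow-ups used 11 points.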

[10] = qHTS of pediatric cancer cell lines to identify multiple opportunities for drug repurposing: Primary screen for DAOY cells (AID 1347090); further: series mostly up to about 46 µM; nearly all actives have a fitted effect of over 55% in size
Outline: as §1

Question: Which outcome [1] does the source give for `C=Cc1c(C)c2cc3[nH]c(cc4nc(cc5nc(cc1[nH]2)C(C)=C5CCC(=O)O)C(CCC(=O)O)=C4C)c(C)c3C=C` here?
Answer: inactive

Question: And the Potency [2]?
Answer: inactive

Question: What about the Potency [3] of the same compound?
Answer: inactive

Question: What about the Potency [4] of the same compound?
Answer: inactive

Question: What about the Potency [5] of the same compound?
Answer: inactive

Question: And the Potency [6]?
Answer: inactive

Question: What about the Potency [7] of the same compound?
Answer: inactive

Question: And the Potency [8]?
Answer: inactive

Question: And the Potency [9]?
Answer: inactive

Question: With `COc1ccc(Cl)cc1C(=O)NCCc1ccc(S(=O)(=O)NC(=O)NC2CCCCC2)cc1` as the compound, how does the outcome [1] read?
Answer: inactive

Question: What about the Potency [2] of the same compound?
Answer: inactive

Question: What about the Potency [3] of the same compound?
Answer: inactive

Question: And the Potency [10]?
Answer: inactive

Question: What about the Potency [4] of the same compound?
Answer: inactive

Question: What about the Potency [5] of the same compound?
Answer: inactive

Question: What about the Potency [7] of the same compound?
Answer: inactive

Question: And the Potency [8]?
Answer: inactive

Question: And the Potency [9]?
Answer: inactive

Question: With `CC(C(O)c1ccc(O)cc1)N1CCC(Cc2ccccc2)CC1` (stereo unspecified) as the compound, how does the outcome [1] read?
Answer: inactive

Question: And the Potency [2]?
Answer: inactive

Question: What about the Potency [3] of the same compound?
Answer: inactive

Question: What about the Potency [10] of the same compound?
Answer: inactive

Question: And the Potency [4]?
Answer: inactive

Question: And the Potency [5]?
Answer: inactive

Question: What about the Potency [6] of the same compound?
Answer: inactive

Question: And the Potency [8]?
Answer: inactive

Question: And the Potency [9]?
Answer: inactive

Question: Which results are given for `O=C1N=C(O)CN1/N=C/c1ccc(-c2ccc([N+](=O)[O-])cc2)o1`?
Answer: outcome [1]: inactive; Potency [2]: inactive; Potency [3]: inactive; Potency [10]: inactive; Potency [4]: inactive; Potency [5]: inactive; Potency [6]: 5.31 µM (active); Potency [9]: inactive

Question: With `CNCC(O)c1ccc(O)c(O)c1` (stereo unspecified) as the compound, how does the outcome [1] read?
Answer: inactive

Question: And the Potency [2]?
Answer: inactive

Question: And the Potency [3]?
Answer: inactive

Question: And the Potency [10]?
Answer: inactive

Question: What about the Potency [7] of the same compound?
Answer: inactive

Question: What about the Potency [8] of the same compound?
Answer: inactive

Question: What about the Potency [9] of the same compound?
Answer: inactive

Question: Which outcome [1] does the source give for `C[C@]12CC[C@@H]3c4ccc(O)cc4CC[C@H]3[C@@H]1CCC2=O` here?
Answer: inactive

Question: What about the Potency [2] of the same compound?
Answer: inactive

Question: What about the Potency [3] of the same compound?
Answer: inactive

Question: And the Potency [10]?
Answer: inactive

Question: And the Potency [4]?
Answer: inactive

Question: What about the Potency [5] of the same compound?
Answer: inactive

Question: What about the Potency [6] of the same compound?
Answer: inactive

Question: What about the Potency [7] of the same compound?
Answer: inactive

Question: What about the Potency [8] of the same compound?
Answer: inactive

Question: What about the Potency [9] of the same compound?
Answer: inactive

Question: Which results are given for `Nc1cc(=O)[nH]c(N)n1`?
Answer: outcome [1]: inactive; Potency [2]: inactive; Potency [3]: inactive; Potency [10]: inactive; Potency [4]: inactive; Potency [5]: inactive; Potency [6]: inactive; Potency [7]: inactive; Potency [8]: inactive; Potency [9]: inactive

Question: With `CC(C)NC[C@H](O)c1ccc(O)c(O)c1` as the compound, how does the outcome [1] read?
Answer: inactive

Question: What does the source list for `CN1CCN(C2Cc3ccccc3Sc3ccc(Cl)cc32)CC1` (stereo unspecified)?
Answer: outcome [1]: inactive; Potency [2]: inactive; Potency [3]: inactive; Potency [6]: 21.1 µM (active)

Question: For `CNCCCC1c2ccccc2C=Cc2ccccc21`, which outcome [1] is on record?
Answer: inactive

Question: And the Potency [2]?
Answer: inactive

Question: What about the Potency [3] of the same compound?
Answer: inactive

Question: What about the Potency [6] of the same compound?
Answer: 11.9 µM (active)

Question: What about the Potency [8] of the same compound?
Answer: inactive

Question: For `CCCn1cnc2c1c(=O)n(CCCCC(C)=O)c(=O)n2C`, which outcome [1] is on record?
Answer: inactive

Question: And the Potency [2]?
Answer: inactive

Question: What about the Potency [3] of the same compound?
Answer: inactive

Question: What about the Potency [10] of the same compound?
Answer: inactive

Question: And the Potency [5]?
Answer: inactive

Question: What about the Potency [6] of the same compound?
Answer: inactive

Question: What about the Potency [7] of the same compound?
Answer: inactive

Question: And the Potency [8]?
Answer: inactive

Question: What about the Potency [9] of the same compound?
Answer: inactive

Question: Which results are given for `CNC(=O)Oc1ccc2c(c1)[C@]1(C)CCN(C)[C@@H]1N2C`?
Answer: outcome [1]: inactive; Potency [2]: inactive; Potency [3]: inactive; Potency [10]: inactive; Potency [4]: inactive; Potency [5]: inactive; Potency [6]: inactive; Potency [8]: inactive; Potency [9]: inactive

Question: Which results are given for `CCN(CC)CCOC(=O)C1(C2CCCCC2)CCCCC1`?
Answer: outcome [1]: inactive; Potency [2]: inactive; Potency [3]: inactive; Potency [10]: inactive; Potency [5]: inactive; Potency [9]: inactive

Question: For `Cc1cc(N)c2ccccc2[n+]1CCCCCCCCCC[n+]1c(C)cc(N)c2ccccc21`, which outcome [1] is on record?
Answer: inactive

Question: And the Potency [2]?
Answer: inactive

Question: Which results are given for `CC(C)(C)c1onc(OCP(=O)(O)O)c1CC(N)C(=O)O` (stereo unspecified)?
Answer: outcome [1]: inactive; Potency [2]: inactive

Question: Which outcome [1] does the source give for `CC(CN(C)C)CN1c2ccccc2CCc2ccccc21` (stereo unspecified) here?
Answer: inactive

Question: What about the Potency [2] of the same compound?
Answer: inactive

Question: And the Potency [3]?
Answer: inactive

Question: What about the Potency [6] of the same compound?
Answer: inactive

Question: And the Potency [8]?
Answer: inactive

Question: And the Potency [9]?
Answer: inactive

Question: With `CN(C)CCC=C1c2ccccc2CCc2ccccc21` as the compound, how does the outcome [1] read?
Answer: inactive

Question: What about the Potency [2] of the same compound?
Answer: inactive

Question: And the Potency [3]?
Answer: inactive

Question: What about the Potency [10] of the same compound?
Answer: inactive

Question: And the Potency [9]?
Answer: inactive

Question: For `CN(C)CCCN1c2ccccc2CCc2ccccc21`, which outcome [1] is on record?
Answer: inactive

Question: What about the Potency [2] of the same compound?
Answer: inactive

Question: And the Potency [3]?
Answer: inactive

Question: And the Potency [10]?
Answer: inactive

Question: What about the Potency [7] of the same compound?
Answer: inactive

Question: What about the Potency [8] of the same compound?
Answer: inactive

Question: And the Potency [9]?
Answer: inactive

Question: What does the source list for `CN(C)CCOC(C)(c1ccccc1)c1ccccn1` (stereo unspecified)?
Answer: outcome [1]: inactive; Potency [2]: inactive; Potency [3]: inactive; Potency [4]: inactive; Potency [5]: inactive; Potency [6]: inactive; Potency [7]: inactive; Potency [8]: inactive; Potency [9]: inactive

Question: For `CCN(CC)CCNC(=O)c1cc(Cl)c(N)cc1OC`, which outcome [1] is on record?
Answer: inactive

Question: And the Potency [2]?
Answer: inactive

Question: What about the Potency [3] of the same compound?
Answer: inactive

Question: What about the Potency [10] of the same compound?
Answer: inactive

Question: What about the Potency [4] of the same compound?
Answer: inactive

Question: And the Potency [5]?
Answer: inactive

Question: And the Potency [8]?
Answer: inactive

Question: And the Potency [9]?
Answer: inactive

Question: Which outcome [1] does the source give for `C[C@](N)(Cc1ccc(O)cc1)C(=O)O` here?
Answer: inactive

Question: What about the Potency [2] of the same compound?
Answer: inactive

Question: What about the activity change, negative = cytotoxic [3] of the same compound?
Answer: 12.9% [at 4.81 µM]

Question: And the activity change, negative = cytotoxic [4]?
Answer: 11.8% [at 4.84 µM]

Question: And the Potency [6]?
Answer: 0.001 µM (active)

Question: And the activity change, negative = cytotoxic [7]?
Answer: 0.899% [at 6.03 µM]

Question: And the activity change, negative = cytotoxic [8]?
Answer: 16.2% [at 4.84 µM]

Question: What about the activity change, negative = cytotoxic [9] of the same compound?
Answer: 7.56% [at 4.84 µM]

Question: For `CC(C)C(=O)c1c(C(C)C)nn2ccccc12`, which outcome [1] is on record?
Answer: inactive

Question: And the Potency [2]?
Answer: inactive

Question: And the Potency [3]?
Answer: inactive

Question: What about the Potency [4] of the same compound?
Answer: inactive

Question: And the Potency [5]?
Answer: inactive

Question: What about the Potency [6] of the same compound?
Answer: inactive

Question: What about the Potency [7] of the same compound?
Answer: inactive

Question: What about the Potency [8] of the same compound?
Answer: inactive

Question: What about the Potency [9] of the same compound?
Answer: inactive

Question: For `CC(CN1c2ccccc2Sc2ccccc21)N(C)C` (stereo unspecified), which outcome [1] is on record?
Answer: inactive

Question: And the Potency [2]?
Answer: inactive

Question: And the Potency [3]?
Answer: inactive

Question: What about the Potency [10] of the same compound?
Answer: inactive

Question: What about the Potency [5] of the same compound?
Answer: inactive

Question: And the Potency [6]?
Answer: inactive

Question: And the Potency [8]?
Answer: inactive

Question: And the Potency [9]?
Answer: inactive

Question: Which outcome [1] does the source give for `CC(C)(C)[C@]1(O)CCN2C[C@H]3c4ccccc4CCc4cccc(c43)[C@@H]2C1` here?
Answer: inactive

Question: And the Potency [2]?
Answer: inactive

Question: Which outcome [1] does the source give for `CC1=C(CC(=O)O)c2cc(F)ccc2/C1=C\c1ccc(S(C)(=O)=O)cc1` here?
Answer: inactive

Question: And the Potency [2]?
Answer: inactive

Question: And the Potency [3]?
Answer: inactive

Question: And the Potency [10]?
Answer: inactive

Question: What about the Potency [4] of the same compound?
Answer: inactive

Question: What about the Potency [5] of the same compound?
Answer: inactive

Question: And the Potency [6]?
Answer: inactive

Question: And the Potency [8]?
Answer: inactive

Question: What about the Potency [9] of the same compound?
Answer: inactive
